# Only some compounds are listed: those with a hit (about 0.86% of all), similar ones and a draw of the others.
# NOD2 RIPK2 PPI: blocks binding of human NOD2 to RIPK2 | O43353 | CHO BLA complementation NOD2-RIPK2, CCF4 ratio | inhibition, % at 4.98 µM | hit rate 0.38% among 360,000; in the data active = inhibition above about 21%;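 note: 0% = vehicle only and 100% = reference blocker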
# TLR9-MyD88 block: blocks human TLR9 binding to MyD88; AID 504734; hit rate 0.21% among 340,000; inhibition, % at 4.98 µM; Q9NR96+Q99836; CHO BLA complementation TLR9-MyD88, CCF4 FRET ratio;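 active = inhibition above the mean over all tested compounds plus 3 SD, cut at about 21% in these data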;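 note: 0% = DMSO only wells and 100% = clavulanate BLA inhibitor control wells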
# TLR4-MyD88 BLA: TLR4-MyD88 interaction inhibition in cells; O00206+Q99836; HeLa CL3-4 TLR4/MyD88 BLA complementation, FRET ratio; inhibition, % at 8.4 µM; hit rate 0.18% among 200,000; AID 861; in the data active = inhibition above about 25%;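 note: 0% = vehicle and 100% = reference inhibitor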
# IDE cell activ: boosts human insulin-degrading enzyme activity in HEK cells; activation, % at 5.96 µM; P14735; hit rate 0.073% among 340,000; FAbeta-B cleavage, fluorescence polarization; 0% vehicle, 100% cell-free pure enzyme wells;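 active = activation above the mean of all tested compounds plus 3 SD, set per screening campaign, cut at about 17% in these data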
# Target sequence (P14735 whole entry, looked up): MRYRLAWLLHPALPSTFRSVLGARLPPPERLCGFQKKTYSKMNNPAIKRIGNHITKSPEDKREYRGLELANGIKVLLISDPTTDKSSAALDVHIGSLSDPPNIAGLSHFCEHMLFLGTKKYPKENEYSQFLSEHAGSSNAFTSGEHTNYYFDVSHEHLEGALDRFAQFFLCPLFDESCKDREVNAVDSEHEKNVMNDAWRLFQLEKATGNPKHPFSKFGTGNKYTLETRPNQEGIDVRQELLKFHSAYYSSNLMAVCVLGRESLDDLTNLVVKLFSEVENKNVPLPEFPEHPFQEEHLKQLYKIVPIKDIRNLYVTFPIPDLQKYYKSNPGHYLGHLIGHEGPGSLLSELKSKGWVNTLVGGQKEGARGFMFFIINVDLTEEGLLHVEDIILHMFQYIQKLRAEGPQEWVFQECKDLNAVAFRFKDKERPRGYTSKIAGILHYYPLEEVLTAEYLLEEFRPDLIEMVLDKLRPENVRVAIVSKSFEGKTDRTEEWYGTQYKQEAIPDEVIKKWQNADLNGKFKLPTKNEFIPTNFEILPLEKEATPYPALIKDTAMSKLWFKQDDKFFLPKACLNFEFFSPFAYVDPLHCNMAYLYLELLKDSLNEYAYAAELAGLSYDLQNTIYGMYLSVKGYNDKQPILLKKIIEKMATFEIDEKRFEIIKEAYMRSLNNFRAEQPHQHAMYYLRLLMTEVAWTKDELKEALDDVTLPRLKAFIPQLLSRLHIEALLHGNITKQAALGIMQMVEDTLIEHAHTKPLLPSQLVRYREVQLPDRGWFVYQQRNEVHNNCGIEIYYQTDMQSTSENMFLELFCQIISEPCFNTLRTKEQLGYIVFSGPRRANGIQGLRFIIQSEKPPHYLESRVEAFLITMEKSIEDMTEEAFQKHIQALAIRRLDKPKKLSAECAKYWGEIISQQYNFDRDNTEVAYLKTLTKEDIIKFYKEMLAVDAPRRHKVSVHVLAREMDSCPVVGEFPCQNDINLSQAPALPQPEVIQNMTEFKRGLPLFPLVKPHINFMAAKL
# IDE inh: cellular human IDE inhibition | HEK cells, FAbetaB cleavage, fluorescence polarization | P14735 | inhibition, % at 5.59 µM | hit rate 0.41% among 320,000;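 active = percent inhibition above the average of all tested compounds plus 3 SD, set per screening campaign, cut at about 16% in these data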;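 note: IDE supplied by intact live HEK cells; FP after avidin binding of uncleaved biotin substrate so inhibition keeps polarization high; 0% = DMSO wells and 100% = 60 µM reference IDE inhibitor Ii1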
# TLR4 MyD88 cnf: TLR4-MyD88 interaction inhibition confirmed; shares compounds with TLR4-MyD88 BLA; HeLa CL3-4 BLA complementation, CCF4 FRET ratio; inhibition, % at 8.4 µM; hit rate 50% among 350; AID 941;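 active = mean inhibition across three repeat runs above about 25% carried over from the earlier screen, limit read from the data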;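 note: plate controls were DMSO only for no effect and clavulanic acid blocking BLA at full dose for full effect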
# BLA inh HeLa: counter-screen for TLR4-MyD88 inhibitors: beta-lactamase reporter inhibitors; shares compounds with TLR4-MyD88 BLA; HeLa BLA reporter, CCF4 FRET ratio; inhibition, % at 8.4 µM; hit rate 63% among 350;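 active = mean inhibition over three repeats above about 26% taken from the earlier screen, limit read from the data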;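 note: HeLa cells stably expressing beta-lactamase reporter as counterscreen for TLR4-MyD88 inhibitors; 0% = DMSO and 100% = clavulanic acid full inhibition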
# The depositor's hits bear a star; x = no result shown.
SMILES,NOD2 RIPK2 PPI,TLR9-MyD88 block,TLR4-MyD88 BLA,IDE cell activ,IDE inh,TLR4 MyD88 cnf,BLA inh HeLa
COc1ccc(CCNC(=O)c2ccc(S(=O)(=O)N(C)c3ccccc3)cc2)cc1OC,0,3,x,4,-2,x,x
O=C(NCc1ccc2c(c1)OCO2)C1CC(=O)N(c2ccc(F)cc2)C1 (stereo not drawn),2,-7,25*,0,2,-8,7
O=C(NCc1cccc(F)c1)c1cccc2c1C(=O)c1ccc(N3CCCC3)cc1S2(=O)=O,21,13,x,-5,13,x,x
OCCCc1nc2n(n1)C(c1ccccc1Cl)C=C(c1cccs1)N2 (stereo not drawn),72*,51*,32*,-4,4,19,52*
O=C1c2ccccc2S(=O)(=O)c2cc(N3CCC4(CC3)OCCO4)ccc21,x,x,x,x,13,x,x
O=C(CCC(=O)N1CCOc2ccccc21)NCc1ccccn1,1,5,x,4,1,x,x
CN(C)c1ccc(C2CC(c3ccccc3)=Nc3nc(-c4ccccc4)cn32)cc1 (stereo not drawn),x,x,25*,x,x,4,19
Nc1ncnc2c1ncn2C1OC(CO)C(O)C1N (stereo not drawn),3,-2,x,4,-1,x,x
Cc1c(NC(=O)CSc2nnc(-c3cccc(Cl)c3)o2)c(=O)n(-c2ccccc2)n1C,-3,-2,29*,2,4,1,4
COc1ccc(C#Cc2ccc3c(=O)c4ccccc4n(C)c3c2)cc1,x,-2,x,-1,7,x,x
CCOC(=O)C(NCc1ccco1)(NC(=O)c1ccc(OC)cc1)C(F)(F)F (stereo not drawn),-5,-6,6,-2,1,x,x
Cc1cc([N+](=O)[O-])cc(C)c1OCC(=O)N/N=C/c1ccc(OC(=O)c2ccccc2Br)cc1,-1,-1,11,-3,9,x,x
C#CCOCCOCCOCCNc1nc(N2CCN(C(=O)CCCCCCCCCCNC(=O)[C@H]([C@@H](C)CC)n3cc(CCCCCN)nn3)CC2)nc(N2CCN(C(=O)CCCCCCCCCCNC(=O)[C@H]([C@@H](C)CC)n3cc(CCCCN=C(N)N)nn3)CC2)n1,69*,75*,x,51*,-5,x,x
Cc1ccc(/C=N/NC(=O)C2(O)c3ccccc3-c3ccccc32)o1,-1,3,-20,0,-2,x,x
S=C(NCc1cccnc1)Nc1cc(Cl)cc(Cl)c1,7,-6,x,4,-1,x,x
CSc1ccccc1OCc1cc(C(=O)NCCn2nc(C)cc2C)no1,-4,5,x,34*,-5,x,x
O=C1N=c2ccccc2=C1c1sc(Nc2ccc(O)cc2)nc1O,-3,-6,27*,8,x,2,6
Cc1[nH]c(=O)[nH]c1C(=O)CCCCC(=O)O,-50,-11,12,39*,-17,x,x
CCOc1ccc(NC(=O)/C(C#N)=C/c2ccc(N3CCCC3)c(C)c2)cc1,1,11,27*,-9,4,28*,65*
COc1ccc(NC(=O)CSc2ccc3c4c(cccc24)C(=O)c2ccccc2-3)cc1,7,-14,33*,-9,2,24,14
Cc1cc(C)c2c(=O)n(CC(=O)N3CCC(Cc4ccccc4)CC3)sc2n1,x,x,7,x,x,x,x
COc1cc2c3nnc(-c4ccc(F)cc4)c-3cn(Cc3cccc(F)c3)c2cc1OC,-9,-5,26*,4,-2,16,50*
OCCCn1c(C2CCCN2c2nc(-c3ccc(Cl)cc3)cs2)nc2cc(Cl)c(N3CCCCC3)cc21 (stereo not drawn),10,1,x,4,-7,x,x
CCOC(=O)C1=C(COC(=O)[C@@H](NC(=O)c2cccc(C)c2)C(C)C)NC(=O)NC1C (stereo partly drawn),-7,-6,x,2,4,x,x
CN1CCc2c(C#N)c(N3CCCCC3)nc(N3CCOCC3)c2C1,x,x,1,x,3,x,x
COc1cc(NC(=O)N2CCNC2=O)cc(C(=O)Nc2cccc(C(F)(F)F)c2)c1,10,5,x,38*,2,x,x
COc1ccc(NC(=O)c2cc([N+](=O)[O-])ccc2O)cc1,-3,11,-16,22*,3,x,x
CC(C)(C)c1ccc(C2=CC(c3ccccc3)n3ncnc3N2)cc1 (stereo not drawn),-5,-3,x,-3,7,x,x
C[C@@H]1CN([C@@H](C)CO)C(=O)c2cc(NC(=O)Nc3ccc4c(c3)OCO4)ccc2O[C@H]1CN(C)S(=O)(=O)c1cn(C)cn1,-8,-13,x,-1,-1,x,x
